Only a selection was taken, and hits are over-represented in it overall.
Pf Dd2 inh: qHTS Primary assay for Inhibitors of Plasmodium falciparum Dd2 growth in vitro. P. falciparum Dd2 growth, SYBR Green, 72 h. Potency, µM (series often up to 28.9 µM), for inactives: at the top dose activity, negative = inhibition, usual class: inhibitors. hit rate 4.3% among 120,000. AID 1347417, 2020; active means well fitted inhibition curve with a large enough effect;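 further: plate controls were DMSO vehicle for no effect and reference drug for full effect; nearly all actives have a fitted effect of over 65% in size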
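Infected erythrocytes (Dd2, 0.3% parasitemia, 2.5% hematocrit final) are added to compound in RPMI-1640/Albumax II medium, grown 72 h at 37C in low oxygen, then lysed with saponin/Triton-X containing SYBR Green and read by fluorescence.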
* marks the source's active call; other numbers are inactive results; i = inactive; [ ] = remark or other dose. Potency means the concentration at half of the fitted maximal effect.

SMILES	Pf Dd2 inh
Cc1cccc(OCC2(CNC(=O)C3CC3)C[C@@H](O)[C@@H](O)C2)n1 (stereo partly drawn)	-1.8%[44.1 µM]
COc1ccc(CNC(=O)CCS(=O)(=O)c2cc(Br)cc3c2N(C(C)=O)C(C)C3)cc1 (stereo not drawn)	3.5%
COC(=O)CNC(=O)C1CCc2nnc(-c3ccccc3OC)n21 (stereo not drawn)	36.7%
COc1ccc2nc(N(Cc3cccnc3)C(C)=O)sc2c1	i
CCN(CC)[C@H]1C[C@@H](Cc2cc(CCO)on2)C1(C)C	28.5%[44.1 µM]
O=C(NC1CCCN(c2cc(-c3ccccc3)[nH]n2)C1)c1cccc(Br)c1 (stereo not drawn)	-8.6%
CCN(CC)[C@H]1[C@@H]2OC[C@@H](O2)[C@@H](NCc2ccccc2OC)[C@@H]1O	i
CCN(CC)C(=O)Cn1cc(SCC(=O)Nc2cccc(C)c2)c2ccccc21	-4.1%
Cc1cccc(OCC2(CNS(=O)(=O)c3ccc(F)cc3)C[C@@H](O)[C@@H](O)C2)n1 (stereo partly drawn)	-23.7%
Cn1c(N2CCN(C(=O)Cn3nc4c(cc3=O)CCCCC4)CC2)nc2ccccc21	-17.6%
Cc1cccc(C)c1-c1nc(C(=O)NCc2ccc3c(c2)OCO3)n2ccccc12	-9.5%
Cc1nn(-c2ccccc2)c(Oc2ccccc2F)c1CCC(=O)NCC1CC1	i
CC(C)C1=NOC2(CCN(Cc3c[nH]c4ccccc34)CC2)C1	-5.7%
O=C(Cn1cccn1)N1C[C@@H](COCC2CC2)[C@H](c2ccncc2)C1	i
COCc1nc(C2CCCN(C(=O)NCC(C)C)C2)no1 (stereo not drawn)	-8.7%
COC(=O)c1sccc1S(=O)(=O)N(CC(=O)Nc1ccccc1F)c1ccccc1	55.4%
CCOC(=O)C1=C(C)N=C2SC=C(CC(=O)NCc3ccco3)N2C1c1ccccc1F (stereo not drawn)	-18.4%
COCc1nc2nccc(-c3ccc4c(c3)OCCCO4)n2n1	-12.7%
C1CNCC(c2nc(CCOCC3CCOCC3)no2)C1 (stereo not drawn)	-3.5%
O=C(NCCCc1nc2ccc(Cl)cc2[nH]1)[C@H]1CCC[C@@H](O)C1	5.8%
COc1ccccc1CNC(=O)[C@H]1CN2CCC1C[C@@H]2Cn1cc(CO)nn1 (stereo partly drawn)	7.8%[44.1 µM]
COc1ccc(Cl)cc1NC(=O)N1CC(=O)Nc2sc3c(c2C1c1ccccc1)CCCC3 (stereo not drawn)	11.2µM*
CCNC(=O)N1CCCCCNC(=O)[C@@H]2CCCC[C@@H]21	6.0%
CC1=NOC2(CCN(Cc3ccc(N(C)C)cc3)CC2)C1	10µM*
CN1CC(=O)N(c2ccc(Cl)cc2)Cc2c(NC3CCNCC3)ncnc21	3.4%
SMILES	Pf Dd2 inh
CN(C(=O)Nc1ccc(Cl)cc1)C1CCCc2ccccc21 (stereo not drawn)	-11.6%[44.1 µM]
Cc1noc(C)c1CCC(=O)NC1CCCc2c1[nH]c1ccc(F)cc21 (stereo not drawn)	11.2µM*
COC[C@@H]1CN(C(=O)c2cc(C)oc2C)C[C@H]1c1ccccn1	2.9%
Cc1cccc(S(=O)(=O)c2cn(C)c3cc(N4CCC(C)CC4)c(F)cc3c2=O)c1	29.3%
CCCCCn1c(-c2cccc(C)c2)nc2ccccc21	-7.8%
COc1ccc(F)cc1-c1ccc(CN)cc1	-16.1%[44.1 µM]
Cc1cccc(O[C@H]2COCCN(C(=O)c3cc(C)nn3C)C2)n1	28.4%[44.1 µM]
O=[S+]1([O-])NCC2(CCN(CC3CCCCC3)C2)Nc2ccccc21 (stereo not drawn)	4.47µM*
COc1ccc(NC(=O)C2=C(C)Nc3ncnn3C2c2ccccn2)cc1 (stereo not drawn)	12.1%
COCCN1C(=O)c2ccccc2C(C(=O)Nc2nc(C)c(C)s2)C12CCCC2 (stereo not drawn)	7.94µM*
Cc1ccc(C(=O)N(C)Cc2ccc(-c3ccccc3)cc2)cc1	-9.3%[44.1 µM]
COCC(=O)Nc1cc(C(=O)N2CCN(C(C)=O)CC2)c2c(c1)ncn2Cc1ccc(F)cc1	-2.5%
CCc1ccc(C(=O)N2[C@@H]3CC[C@H]2CC(NC(=O)c2ccncc2)C3)cc1 (stereo partly drawn)	-14.1%
CN(C)C(=O)c1nc(-c2cccc(F)c2)c2cnccn12	i
COc1ccc(C2CC(=O)N(Cc3ccc(F)cc3)c3ccccc3S2)cc1 (stereo not drawn)	i
CCN1CCC2(Cc3ccccc3CN(C(=O)Cc3ccc(OC)cc3)C2)C1 (stereo not drawn)	8.91µM*
CC(C)(C)c1ccc(-c2cc(C[C@H]3CNCC[C@H]3CC(=O)N3CCC(n4c(=O)[nH]c5ccccc54)CC3)no2)cc1	6.31µM*
COc1cccc(NC(=O)C2N(C(C)C)C(=O)C23CCCCC3)c1 (stereo not drawn)	-17.1%
Cc1ccc(O)c(C(CC(=O)NCC2(c3ccccc3)CCCC2)c2ccccc2)c1 (stereo not drawn)	10µM*
O=C(c1ccc(F)cc1)n1nc(-c2ccccc2)nc1NCc1ccc(F)cc1	-14.5%
Cc1ccc([S+](=O)([O-])N2CCn3c(nn(-c4ccc(F)cc4)c3=O)C2)cc1	15.0%
CCOc1cccc(CN2CCCC(COc3ccccc3C(=O)NC(C)C)C2)c1 (stereo not drawn)	-9.8%
OC1(CN2CCCN(c3nc4ccccc4s3)CC2)CNCCOC1 (stereo not drawn)	8.91µM*
Cc1ccccc1OCc1nc(C2CN(C(=O)Cc3cccc(F)c3)C2)no1	-28.4%
N#Cc1ccc(S(=O)(=O)N2C[C@@H](Oc3cccnc3)C[C@H]2C(N)=O)cc1	1.9%

Screens: PubChem BioAssay, National Center for Advancing Translational Sciences (NCATS)
